Screening data deposited in PubChem BioAssay by National Center for Advancing Translational Sciences (NCATS).
HT1080 IDH1KD tx: kills HT-1080 cells with IDH1 knockdown; 360,000 tested, 2% active; HT-1080 IDH1 knockdown viability, ATP luminescence, 48 h; Potency, µM (highest dose often 46.1 µM), for the others: at the highest dose activity, negative = toxicity, hits mostly cytotoxic;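 also: 0% = DMSO wells and -100% = cell-free medium wells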
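Assay cells: HT-1080 with IDH1 knockdown, 750 per well, RPMI/5% FBS. Exposure: 48 h at 37 °C following 2 h pre-incubation. Read: CellTiter-Glo luminescence; fitted concentration-response, curve class assigned.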
DT40 TDP1 no CPT: qHTS for Inhibitors of human tyrosyl-DNA phosphodiesterase 1 (TDP1): qHTS in cells in absence of CPT. DT40 Tdp1-/- hTDP1 cells, no CPT, ATP luminescence, 48 h. Potency, µM (top dose mostly 46.2 µM), inactives show top-dose activity change, negative = growth inhibition, hits mostly inhibitors. 420,000 tested, 15% active. AID 686978, 2013; also: nearly all actives have a fitted effect of over 55% in size
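Seeded 400 DT40-hTDP1 cells/well (vehicle DMSO, no 20 nM CPT); pinned compounds; ≥48 hr at 37 °C; CellTiter-Glo luminescence as viability measure.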
KB-3-1 cytotox: kills parental KB-3-1 adenocarcinoma cells. KB-3-1 viability, CellTiter-Glo ATP luminescence, 72 h. 400,000 tested, 1.4% active. Potency, µM (doses to about 46.1 µM), most hits filed as cytotoxic; also: nearly all actives have a fitted effect of over 60% in size
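72 h, 37 °C compound treatment of KB-3-1 parental cells; CellTiter-Glo added, 10 min, luminescence read. Data corrected against DMSO-only plates and normalized before curve fitting.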
TDP1 cell CPT: growth inhibition of DT40 Tdp1-/-;hTDP1 cells with camptothecin (screen for TDP1 inhibitors); chicken DT40 Tdp1-/-;hTDP1 cells + 20 nM CPT, ATP luminescence, 48 h; Potency, µM (doses to about 46.2 µM), inactives show at the top dose activity change, negative = growth inhibition, usual class: inhibitors; 420,000 tested, 12% active; AID 686979; also: nearly all actives have a fitted effect of over 55% in size
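Chicken DT40 Tdp1-/- cells stably complemented with human TDP1 were seeded at 400 cells/well in medium containing 20 nM camptothecin, exposed to pin-transferred compounds, and grown at 37 °C for at least 48 hr. Viability was read as ATP luminescence.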
HT1080-NT tox: kills 2HG-producing HT-1080-NT fibrosarcoma cells. Potency, µM (highest dose often 46.1 µM), inactives show top-dose activity, negative = less viability, most hits filed as cytotoxic. HT-1080-NT fibrosarcoma viability, CellTiter-Glo ATP luminescence, 48 h. 360,000 tested, 1.6% active;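 also: NT is the 2HG producing partner of a matched IDH1 knockdown line; 0% = DMSO-treated cells and -100% = media-only wells without cells; nearly all actives have a fitted effect of over 55% in size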
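Viability by CellTiter-Glo luminescence after 48 h compound exposure at 37C of HT-1080-NT cells (750/well, RPMI, 5% FBS). % activity scaled between DMSO wells and medium-only wells, then curve-fitted and categorized by curve class.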
KB-V1 MDR tox: kills drug-selected multidrug resistant KB-V1 cells. 400,000 tested, 3.4% active. Potency, µM (doses to about 46.1 µM), usual class: cytotoxic. KB-V1 MDR cells viability, CellTiter-Glo, 72 h; also: nearly all actives have a fitted effect of over 60% in size
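KB-V1 cells (P-gp-expressing MDR subline of KB-3-1) in phenol-red-free DMEM with 10% FBS were exposed to library compounds over a concentration series for 72 h at 37 degrees C. Viability read by CellTiter-Glo luminescence; concentration-effect curves fitted after normalization.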
Starred values were filed as active, the others as inactive; i = inactive; u = inconclusive; x = no result shown; [ ] = another dose, or the depositor's remark. A selection: hits, their analogues and other compounds. The true share with any hit is near 19%. Calls follow the shape of the dose curve; as a rule, active = well fitted curve in the direction sought with a large enough effect; inconclusive = small, poorly fitted or top-dose-only effect, or another doubt; inactive = no such curve, though single readings can be large; an effect the other way counts as inactive or inconclusive. Unless noted, % is scaled to controls: 0 for no effect and ±100 for the full control effect; potency is read from the fitted curve at half-maximal effect.

SMILES	HT1080 IDH1KD tx	DT40 TDP1 no CPT	KB-3-1 cytotox	TDP1 cell CPT	HT1080-NT tox	KB-V1 MDR tox
Cc1c(Cl)cccc1-c1ccc(/C=C(\C#N)c2nc3ccccc3[nH]2)o1	x	4.1µM*	i	10µM*	x	i
CO[C@H]1[C@H](NC(=O)c2ccco2)c2ccccc2C12CCN(Cc1cnc(N(C)C)s1)CC2	x	-13%	x	4%[9.04 µM]	x	x
C/C(Cn1nnc([N+](=O)[O-])n1)=N\NC(=O)c1ccccc1Cl	u	u	i	23µM*	u	i
Cc1cccc(Nc2nc(-c3c(C)nc4ccccn34)cs2)c1	u	11µM*	u	13µM*	u	7.3µM*
COC(=O)c1sccc1NC(=O)COc1ccc(F)cc1Cl	5%	-14%	i	-6%	4%	i
O=C(NC1CCCC1)C(c1ccco1)N(Cc1ccccc1)C(=O)c1csnn1 (stereo not drawn)	-5%	0%	i	-17%	2%	13µM*
Cc1ccc(-n2cccc2C(=O)NS(=O)(=O)c2ccc(C)cc2)cc1	-2%	29%	i	-2%	-1%	i
COC(=O)Cn1c(=NC(=O)CN2C(=O)CCC2=O)sc2cc(S(N)(=O)=O)ccc21	7%	-8%	i	-8%	7%	i
Fc1ccc2[nH]c3c(Cl)ncnc3c2c1	-11%	-19%	i	-3%	-14%	i
O=[N+]([O-])c1ccc(N2CCN(c3ccc([N+](=O)[O-])cc3CO)CC2)c(CO)c1	-27%	2.9µM*	u	2.3µM*	-5%	i
Nc1ccc2nc(-c3cccnc3)[nH]c2c1	9%	-23%	i	-1%	9%	i
Cc1c(Cl)c([N+](=O)[O-])nn1CC(=O)Nc1ccc2c(c1)OCO2	-1%	-6%	i	-2%	3%	i
CCCCNC(=O)C1CCC(CNS(=O)(=O)c2ccc(C)cc2)CC1 (stereo not drawn)	10%	-15%	i	-2%	6%	i
CC(CNC(=O)c1ccc(Cn2c(SCc3ccccc3)nc3cccnc32)cc1)c1ccccc1 (stereo not drawn)	x	21µM*	i	u	x	u
COc1c(Cl)cc(C(=O)O)cc1Cl	-5%	-4%	i	-1%	0%	i
CC(C(=O)N1CCN(c2ccc(Cl)cc2)CC1)c1ncc(C(F)(F)F)cc1Cl (stereo not drawn)	u	23µM*	i	18µM*	-13%[9.24 µM]	i
Cc1ccccc1Cn1cnc2c(NS(C)(=O)=O)c(C)c(C)cc21	-11%	u	u	u	-7%	16µM*
OC(C#Cc1ccccn1)c1cccs1 (stereo not drawn)	u	16µM*	u	18µM*	u	u
Cc1noc(C)c1S(=O)(=O)N(C)C[C@H]1OCCCC[C@H](C)Oc2ccc(NC(=O)CCCN(C)C)cc2C(=O)N([C@H](C)CO)C[C@@H]1C	7%	-13%	i	-17%	-1%	i
CCc1ccccc1Nc1cc(C(=O)NCCc2ccccc2)c2ccccc2n1	x	u	i	u	x	i
COc1cccc(CN2CCC(n3cc(C(=O)NC4CCCC4)nn3)CC2)c1O	x	-5%	x	14%[9.04 µM]	x	x
Cc1ccc(S(=O)(=O)N(C)C)cc1NC(=S)N1CCN(Cc2ccc3c(c2)OCO3)CC1	-1%	16µM*	u	15µM*	-1%	u
O=C(/C=C/c1cccc([N+](=O)[O-])c1)Nc1ccc(Cl)cn1	4%	2.6µM*	i	u	4%	u
CCN(C(=O)Cn1nc(Cc2ccncc2)c2ccccc2c1=O)c1cccc(Cl)c1	x	21µM*	i	u	x	i
Cc1ccc(NC(=O)c2ccc(S(=O)(=O)N3CCCCC3)cc2)nc1	5%	-13%	i	u	-1%	i
SMILES	HT1080 IDH1KD tx	DT40 TDP1 no CPT	KB-3-1 cytotox	TDP1 cell CPT	HT1080-NT tox	KB-V1 MDR tox
O=C(Nc1ccccc1C(=O)NCCCN1CCOCC1)c1ccc(Cl)cc1	-1%	u	i	-25%	-9%	i
O=C(Cn1cc(SCc2c(F)cccc2Cl)c2ccccc21)N1CCCC1	x	7.3µM*	x	u	x	x
N#CC1=C(N)Oc2cc(N)ccc2C1C1CCCCC1 (stereo not drawn)	8.2µM*	21µM*	5.8µM*	u	21µM*	u
CC(CC(=O)Nc1cccnc1)c1ccccc1 (stereo not drawn)	1%	3%	i	-1%	4%	i
O=C(CN1CCOCC1)Nc1ccc(S(=O)(=O)N2CCCCCC2)cc1	-1%	-16%	i	-28%	-2%[9.24 µM]	i
COc1ccccc1CNC(=O)CSCc1nc(-c2ccc(OC)c(OC)c2)oc1C	x	18µM*	i	u	x	i
Cc1cc(Cl)ccc1NC(=O)CCN1C(=O)NC(C)(C)C1=O	8%	7%	i	-16%	8%[9.24 µM]	i
COc1cccc(NC(=O)N(Cc2ccco2)C(C)c2cccs2)c1 (stereo not drawn)	18%	-28%	i	-17%	-3%	i
CCOC(=O)N1CCN(c2ncnc3c2[nH]c2ccc(F)cc23)CC1	u	2.1µM*	u	6.5µM*	-1%	u
CCOC(=O)C(=O)N(C)c1c(CC)nc2c(OCc3cc(Cl)cc(Cl)c3)cccn12	-23%	21µM*	i	18µM*	-17%	i
